# Shown are actives, neighbours in structure and some others; about 3.5% of the full set was active somewhere.
# FBW7 activator = activators of human E3 ligase FBW7; hit rate 0.13% among 650,000; AlphaScreen FBW7–phospho-cyclin E peptide binding, activator screen; normalized activity (activation), % at 26.1 µM; Q969H0; AID 1259310; in the data active means normalized activity above about 1.9%;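 further: purified mutant Fbw7 with reduced substrate affinity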
# MITF primary = inhibitors of human MITF; AlphaScreen MITF homodimerization, bead proximity signal; hit rate 0.91% among 650,000; O75030; inhibition, % at 2.6 µM; in the data active means inhibition above about 50%;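 further: 0% = vehicle wells with protein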
# GPR151 activ = activates the human receptor GPR151 | Q8TDV0 | activation, % at 11.2 µM | hit rate 1% among 650,000 | PathHunter beta-arrestin GPR151 cells, luminescence; in the data active means activation above about 4.9%;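 further: 0% = median of compound wells and 100% = cells with positive control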
# Target sequence (Q8TDV0 whole entry, looked up): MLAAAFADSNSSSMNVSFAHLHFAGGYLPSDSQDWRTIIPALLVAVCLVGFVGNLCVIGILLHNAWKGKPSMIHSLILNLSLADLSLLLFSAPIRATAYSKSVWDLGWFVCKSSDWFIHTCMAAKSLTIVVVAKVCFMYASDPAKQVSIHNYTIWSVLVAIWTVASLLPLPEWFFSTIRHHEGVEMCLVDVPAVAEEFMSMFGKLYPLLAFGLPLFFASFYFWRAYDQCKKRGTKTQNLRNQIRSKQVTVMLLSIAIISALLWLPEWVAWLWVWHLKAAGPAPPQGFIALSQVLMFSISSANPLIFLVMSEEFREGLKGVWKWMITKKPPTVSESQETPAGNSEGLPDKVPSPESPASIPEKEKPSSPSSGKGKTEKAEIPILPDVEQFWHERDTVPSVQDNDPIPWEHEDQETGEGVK
# TEAD-YAP block = TEAD-YAP interaction inhibition. HEK-TIYL cells, TEAD-Gal4/YAP UAS-luciferase luminescence. inhibition, % at 9.12 µM. hit rate 1.4% among 640,000. AID 1259422; in the data active means inhibition above about 32%;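 further: 0% = median of test compound wells and 100% = reference inhibitor wells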
# * marks the source's active call; other numbers are inactive results; . = not tested or not shown; ! = not confirmed by another sample.
SMILES,FBW7 activator,MITF primary,GPR151 activ,TEAD-YAP block
O=C1[C@@H]2CCCN2C(=O)[C@H]2CN(Cc3cnn(-c4ccccc4Cl)c3)CCN12,0,3,0,-2
Cc1cccc(OCC(=O)Nc2ccc3c(c2)CCCN3C(=O)c2cccs2)c1,0,9,0,3
COc1cc(C2NC(=O)NC(C)=C2C(=O)OCCSC)cc([N+](=O)[O-])c1O (stereo not given),0,1,1,1
C/C(=N\NC(=O)c1ccc(Br)cc1)c1ccc(O)cc1O,0,-2,3,-17
CC(C)Oc1ccc(C(=O)Nc2nc3ccccc3s2)cc1,0,1,-6,73*
COC(=O)c1sc(SC)nc1Nc1ccnc(Nc2cc(OC)ccc2OC)c1,0,9,5,48*
COC(=O)Nc1nc2ccc(S(=O)c3ccccc3)cc2[nH]1 (stereo not given),0,8,1,.
COc1ccc(-c2cn3nc(C)c(C)nc3n2)cc1,0,1,-8,57*
O=C(NCC(c1cccnc1)N1CCc2ccccc2C1)c1ccc(Br)o1 (stereo not given),0,17,0,1
CC(C)(C)C(=O)NC(=S)N1CCOCC1,0,-8,1,-3
CN(C)/C=N/C1=C(C#N)C(c2ccc3c(c2)OCO3)c2ccc3ccccc3c2O1 (stereo not given),0,-7,1,45*
Cc1ccc(NC(=O)COc2ccccc2)cc1F,0,7,2,-52
COc1ccc(C2CC(c3c(O)cc(C)oc3=O)=Nc3ccccc3S2)cc1O (stereo not given),0,7,-2,62*
CC(=O)Oc1ccc(-n2c(C)cc(C=C3C(=O)NC(=O)NC3=O)c2C)cc1,-1,-6,-1,0
CCCCCC(=O)Nc1ccc(N2CCN(C(=O)c3cccs3)CC2)cc1,0,13,-2,5
COc1ccc(COC(=O)c2cccc(S(=O)(=O)NCc3ccccc3)c2)cc1F,0,-3,1,45*
CCOc1ccc(/C=C2/NC(=O)N(CC(=O)Nc3cccc(C)c3)C2=O)c(OCC)c1,2.8*,1,0,5
Cc1ccc(C)c(CSc2nc3[nH]ncc3c(=O)[nH]2)c1,0,10,1,37*
CCNC(=S)N1CCN(c2ccc(F)cc2)CC1,0,0,1,-4
CCCC(=O)NC(c1ccccc1)c1ccc2cccnc2c1O (stereo not given),-2,50,-1,85*
Cc1ccnc(N2C(=O)c3cccc4cccc(c34)C2=O)c1,0,6,-1,0
COc1ccc(NC(=O)C(Cc2c[nH]c3ccccc23)NC(=O)c2ccccc2)cc1 (stereo not given),0,5,0,62*
O=C(NCCC1=CCCCC1)c1ccc2c(=O)n(-c3cccc(C(F)(F)F)c3)c(=S)[nH]c2c1,0,-3,1,-4
O=C(NCC1CCCCC1)C1CCCN1C(=O)NC1CCCCC1 (stereo not given),0,4,0,3
c1ccc(Nc2nc(Nc3ccc4c(c3)OCO4)c3[nH]cnc3n2)cc1,0,6,3,19
SMILES,FBW7 activator,MITF primary,GPR151 activ,TEAD-YAP block
CCOc1ccc(-c2cc(=O)c3ccccc3o2)cc1,0,1,-2,-30
CC1CN(C(=O)CCC(=O)NCc2cccc(Br)c2)c2ccccc2O1 (stereo not given),0,1,2,0
Cc1cnc(Nc2ccc3ncccc3c2)nc1Nc1ccc2c(c1)OCO2,1,14,1,44*
Cc1ccc(C2=NN(C(=O)c3ccncc3)C(c3ccccc3F)C2)cc1 (stereo not given),0,5,0,47*
CCOc1ccccc1-c1cc(C(=O)N/N=C(/C)c2ccccc2)[nH]n1,0,9,0,50*
COCCNCCOCCOc1cccc(Cl)c1Cl,0,26,-1,-1
Cc1nc2nc(-c3ccc(Cl)cc3Cl)nn2c(C)c1CCC(=O)O,0,2,0,80*
CC(=Nc1cc(C)cc(C)c1)N(C)CCNS(=O)(=O)c1ccc([N+](=O)[O-])cc1,0,-2,-2,-6
O=C1CCN(Cc2cccnc2)CCN1Cc1ccc(F)cc1Cl,0,13,1,8
O=C1CC(c2cccc(Br)c2)c2c(ccc3ccccc23)N1 (stereo not given),0,5,0,51*
c1cncc(Nc2nc(NCCN3CCOCC3)c3ncn(-c4ccsc4)c3n2)c1,0,-3,1,51*
COc1ccc(C2CNC(=O)C2)cc1OC1CCCC1 (stereo not given),0,4,-1,33*!
CCOC(=O)C1=C(C)NC(C)=C(C(=O)OCC)C1c1ccc(-c2cccc([N+](=O)[O-])c2)o1,0,-12,1,-1
CCN(CC)c1ccc2cc(C=O)c(=O)oc2c1,0,11,0,8
CCOC(=O)c1ccc2c(c1)[C@@H]1C=CC[C@@H]1[C@H](C(=O)OCC)N2,0,10,0,-2
O=C(Nc1ccc(Oc2ccccc2)cc1)c1ccc(F)c(S(=O)(=O)NCCc2ccccc2)c1,0,-4,0,40*
CCOc1ccc(/C=N/NC(=O)c2ccccc2NC(=O)c2ccc(OC)cc2)cc1,0,-8,1,55*
COc1cc(Nc2nc(Nc3ccc(N4CCOCC4)cc3)ncc2C)cc(OC)c1OC,0,2,0,66*
Cc1ncn(-c2ccc(Nc3nccc(-c4ccc(N5CCCC(CO)C5)c(C#N)c4)n3)cc2)n1 (stereo not given),0,9,3,46*
O=S(=O)(CCOc1ccccc1)Nc1ccc2c(c1)Cc1ccccc1-2,0,7,2,-10
COc1ccccc1N1CCN(Cc2cc(Cl)c3cccnc3c2O)CC1,-1,42,-3,32*
Cc1ccc(NC(=O)c2sc3nc(N)c(C#N)cc3c2N)cc1F,22*,15,1,-41
Cc1ccc(NC(NC(=O)c2ccc(C)cc2)C(=O)c2ccccc2)cc1 (stereo not given),0,7,0,-7
O=Cc1c(O)n(-c2ccc(Cl)cc2)c(=O)[nH]c1=O,2.5*,14,0,12
COc1cccc(-c2cc(C(=O)N3CC4CCC3C4)cc(-n3cnnn3)c2)c1OC (stereo not given),0,-3,0,-2
SMILES,FBW7 activator,MITF primary,GPR151 activ,TEAD-YAP block
Cc1cccc(Nc2cc(NC3CCCCC3)c3noc4c3c2C(=O)c2ccccc2-4)c1,0,34,-1,8
Cc1ccc(N/C(N)=N/c2nc(C)cc(N3CCCC3)n2)c(C)c1,0,4,1,34*
CCCOc1ccc(N/C(N)=N/c2nc(C)cc(C)n2)cc1,0,5,0,35*
CC(=O)Nc1ccc(Nc2cc(C)nc(Nc3nccc4ccccc34)n2)cc1,0,4,4,65*
O=C(CN1C(=O)c2ccc(Br)cc2C1=O)OCc1ccccc1,0,2,0,-6
CC(=O)c1ccc(N=Nc2ccc3nonc3c2N)cc1,1,13,0,50*
Cc1nn(C)c(C)c1-c1cccc(C(=O)NCCN2CCOCC2)c1,0,-1,0,8
O=C(c1ccc(Cl)cc1)N1CCN(c2ccc([N+](=O)[O-])c(Sc3cccc4cccnc34)c2)CC1,0,16,2,1

# From PubChem
